Results on 49 molecules are retold here after PubChem BioAssay AID743287 (Broad Institute, 2014).

Among all 370,000 compounds or so, about 2,300 (0.62%) were called active.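 How the source made its calls: active means lowest replicate activation of at least 40%, so every replicate reaches that level; inactive means the rest.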 For the sample, actives were picked, then their nearest neighbours and some compounds at random.

A short description of the assay: primary screen for activators of insulin secretion dependent on glucose, INS-1E cells, GLuc reporter luminescence (AID 743287).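 Further: 0% = median of neutral control wells and 100% = median of IBMX positive control wells.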 Particulars: INS-1E GLuc reporter insulin secretion, 2-3 h, at 16.6 µM, hits give high values.
As for `O=C(C[C@H]1C=C[C@H](NC(=O)Nc2cc(F)ccc2F)[C@@H](CO)O1)NCc1ccccn1`, the activation is 2.32% (inactive).

For `Cc1ccc(CNC(=O)c2ccccc2CCc2ccccc2)cc1`, the activation is -27.9% (inactive).

Consider `COc1ccc(C(=O)OCC(=O)Nc2cc(C)on2)cc1F`, for which the activation was 12.4% (inactive).

For `COc1ccc(OC)c(NC(=O)c2cnn(-c3ccccc3Cl)c2NC(=O)c2ccco2)c1`, the activation was -0.082% (inactive).

In the case of `Cc1ccc(S(=O)(=O)N(C)c2nc3ccccc3n3c(C(C)C)nnc23)cc1`, the activation is 66.1% (active).

With `O=C(Nc1ccc(F)cc1)N1CC(=O)N2[C@H](CO)[C@H](c3ccc(C#Cc4ccccc4)cc3)[C@H]2C1`, the activation was -21.6% (inactive).

`COc1ccc(CC(N)c2csc(NC(=O)Nc3ccc(C(C)C)cc3)n2)cc1` (centres undefined): the activation is 193% (active).

On to `COc1cccc2cc(-c3cc(=O)oc4cc(C)c(O)cc34)oc12`, for which the activation is 78.5% (active).

As to `O=C1CNC[C@H]2[C@@H](c3ccc(C4=CCCC4)cc3)[C@@H](CO)N12`, the activation is 2.03% (inactive).

As for `CC1CN(C(=S)Nc2ccc(Br)cc2Cl)CC(C)O1` (centres undefined), the activation is -10.5% (inactive).

As for `Fc1c(F)c(C(F)(F)F)c(F)c(F)c1N1CCN(c2ccc3nnc(C(F)(F)F)n3n2)CC1`, the activation is 57% (active).

Consider `O=c1c2ccccc2ncn1CCc1ccncc1`, for which the activation is 2.05% (inactive).

Regarding `O=C(CSc1nnnn1C1CCCC1)Nc1ccc2c(c1)OCCO2`, the activation is 4.25% (inactive).

In the case of `COc1ccc(NC(=O)Nc2ccc3c(c2)C(=O)N([C@@H](C)CO)C[C@@H](C)[C@@H](CN(C)C(=O)Nc2ccc(F)cc2)OCCCC[C@@H](C)O3)cc1`, the activation was -7.03% (inactive).

With `C/C=C/c1ccc(C2[C@H]3CNC[C@@H]2N3CC2CCOCC2)cc1` (some centres undefined), the activation is 8.12% (inactive).

`CC(C)NC(=O)N(C)C[C@@H]1OCCCC[C@H](C)Oc2ccc(NC(=O)Nc3ccccc3)cc2C(=O)N([C@H](C)CO)C[C@@H]1C`: the activation was -11.5% (inactive).

As to `C=CCN=C1NC(c2cccc(C(F)(F)F)c2)C(C(=O)OC)=C(C)N1C` (centres undefined), the activation was -3.97% (inactive).

Consider `CC1CN(Cc2ccccc2)C(=S)NC1=O` (centres undefined), for which the activation was 41.2% (active).

On to `CO[C@H]1CN(C)C(=O)c2cc(NC(C)=O)ccc2OC[C@H](C)N(C(=O)CN(C)C)C[C@@H]1C`, for which the activation is 13.5% (inactive).

Regarding `Cc1noc(C)c1NC(=O)N(C)C[C@@H]1OCCCC[C@@H](C)Oc2ccc(NC(=O)C3CCCCC3)cc2C(=O)N([C@@H](C)CO)C[C@H]1C`, the activation is -7.43% (inactive).

For `CCOC(=O)c1sc2nc(C)nc(SCC(N)=O)c2c1C`, the activation is 13.1% (inactive).

For `COc1ccccc1C(=O)NC(=S)NC12CC3CC(CC(C3)C1)C2`, the activation was 41.4% (active).

On to `C[C@H](CO)N1C[C@H](C)[C@@H](CN(C)C(=O)Nc2ccnc(N3CCOCC3)c2)OCc2ccccc2-c2c(n(C)c3ccccc23)C1=O`, for which the activation was -17.9% (inactive).

For `C[C@@H]1CN([C@H](C)CO)C(=O)c2cccc(NS(=O)(=O)c3cn(C)cn3)c2O[C@H]1CN(C)S(=O)(=O)c1ccc(Cl)cc1`, the activation was 12% (inactive).

With `Cc1ccc(-c2ccc3c(c2)O[C@@H](CN(C)C(=O)NC(C)C)[C@@H](C)CN([C@H](C)CO)S3(=O)=O)cc1`, the activation is 4.12% (inactive).

In the case of `COc1ccccc1CNC(=O)CCCn1c(=O)c2ccccc2n(CC(=O)NC2CCCC2)c1=O`, the activation is -9.86% (inactive).

On to `CC(C)(C)Oc1ccccc1Nc1nc(NCCO)nc(N2CCCC2)n1`, for which the activation is -9.68% (inactive).

Take `COc1ccc2c3c([nH]c2c1)[C@@H](CO)N(Cc1ccc2c(c1)OCO2)CC31CN(C(=O)Nc2c(C)noc2C)C1`: the activation was 8.95% (inactive).

With `O=C(NCCc1ccccc1)c1c[nH]c2ccc(F)cc2c1=O`, the activation was -9.34% (inactive).

For `CN(C)CC(=O)N[C@@H]1CC[C@H](CCn2cc(C3CCCC3)nn2)O[C@H]1CO`, the activation was -11.3% (inactive).

As to `Cc1ccnc(NS(=O)(=O)c2ccc(NC(=O)c3ccc(S(=O)(=O)N(C)C)cc3)cc2)n1`, the activation was 7.95% (inactive).

In the case of `CCc1nc2c(OCCC3CCCCC3)cccn2c1N(C)C(=O)c1ccco1`, the activation was 42% (active).

For the molecule `c1ccc(CCN2CN=C(Nc3nc4ccccc4o3)NC2)cc1`, the activation was -24.2% (inactive).

With `Cc1ccccc1-c1ccc([C@H]2[C@@H](CO)N3C(=O)CN(C(=O)c4cccnc4)C[C@@H]23)cc1`, the activation is -14.5% (inactive).

For `C[C@H](O)C#Cc1cnc2c(c1)C(=O)N([C@@H](C)CO)C[C@H](C)[C@H](CN(C)C(=O)c1ccccc1)O2`, the activation was 11.8% (inactive).

Consider `CC(C)(C)C(=O)c1c(N)[nH]c(C(=O)c2ccccc2)c1-c1ccc(F)cc1`, for which the activation is 0.681% (inactive).

For `CN(CCC(=O)Nc1cc(S(=O)(=O)N(C)C)ccc1Cl)CC(=O)Nc1ccc(F)cc1`, the activation was -1.06% (inactive).

As for `CCC1OC(C2CC2)CC2=C1C(=O)OC(C)(C)O2` (centres undefined), the activation was 44.5% (active).

Regarding `CCCNC(=O)Nc1ccc2c(c1)OC[C@@H](C)N(CC1CCCC1)C[C@@H](C)[C@H](OC)CN(C)C2=O`, the activation was -11.9% (inactive).

As to `O=C(O)c1ccc(-n2nc(-c3ccccc3)c3ccccc3c2=O)cc1`, the activation was 65.3% (active).

With `C[C@@H]1CCCCO[C@@H](CN(C)Cc2ccc(C(=O)Nc3ccccc3N)cc2)[C@H](C)CN([C@H](C)CO)C(=O)c2cc(N(C)C)ccc2O1`, the activation is 4.89% (inactive).

For `COc1ccc(/C=C/C(=O)Nc2ccc(C34CC5CC(CC(O)(C5)C3)C4)cc2)cc1OC`, the activation is 11.4% (inactive).

As for `O=C1c2oc3ccccc3c(=O)c2C(c2cccc(O)c2)N1c1ccccn1` (centres undefined), the activation is -8.86% (inactive).

With `CCCCc1nc(NCCN)c(C#N)c2c1CSC(C)(C)C2`, the activation is 44.2% (active).

Consider `COc1ccc(S(=O)(=O)N(C)C[C@H]2Oc3c(NS(=O)(=O)c4cccs4)cccc3C(=O)N([C@H](C)CO)C[C@@H]2C)cc1`, for which the activation was -10.4% (inactive).

For `C[C@@H]1CN([C@@H](C)CO)C(=O)Cc2cc(NC(=O)Cc3ccccc3)ccc2O[C@H]1CN(C)Cc1ccc(C(=O)O)cc1`, the activation is 12.1% (inactive).

On to `O=C(NCC[C@@H]1CC[C@@H](NS(=O)(=O)c2ccc(Cl)cc2)[C@@H](CO)O1)c1ccccc1F`, for which the activation is 6.92% (inactive).

As for `COc1ccc(CCNC(=O)CSc2nc(-c3ccc(OC)c(OC)c3)ccc2C#N)cc1`, the activation was 46.1% (inactive).

For the molecule `CC(=O)Nc1cc(-c2cccc(CO)c2)cn2c(-c3cccc(C(F)(F)F)c3)cnc12`, the activation is -3.82% (inactive).
